# Assay outcomes (PubChem BioAssay)
# Only some compounds are listed: those with a hit (about 3.7% of all), similar ones and a draw of the others.
# tim10-1 inh: tim10-1 yeast growth inhibition | S. cerevisiae tim10-1 ts strain growth, BacTiter-Glo, 24 h | actives 2.2% (n = 330,000) | AID 463190 | inhibition, % at 20 µM;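 active means inhibition of at least 40%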;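 further: mutant grown at 25 °C; 0% = DMSO wells with yeast and 100% = wells holding no yeast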
# PfHsp90 yeast 2: inhibits growth of yeast expressing Plasmodium falciparum Hsp90 | actives 0.32% (n = 310,000) | S. cerevisiae expressing PfHsp90, BacTiter-Glo ATP, 48 h; yeast lacking PDR1 and PDR3 efflux regulators | AID 504621 | inhibition, % at 9.4 µM;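 active means every replicate shows inhibition above about 80%, whatever the replicate mean, limit read from the data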;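 further: 0% = DMSO neutral controls and 100% = 20 µM radicicol positive controls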
# tim23-1 inh: growth inhibitors of tim23-1 mutant yeast. S. cerevisiae tim23-1 growth, BacTiter-Glo luminescence, 24 h. inhibition, % at 20 µM. actives 1.3% (n = 330,000). AID 463212;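 active means growth inhibition of the mutant yeast at or above 50%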;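 further: temperature-sensitive mutant grown at 25 °C; plate controls were DMSO-treated mutant yeast for no effect and medium wells lacking yeast for full effect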
# TIM10 inh: TIM10 yeast growth inhibition. S. cerevisiae TIM10 strain growth, BacTiter-Glo luminescence, 24 h. inhibition, % at 10 µM. AID 463195. actives 1.4% (n = 330,000);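 active means inhibition of 40% or more at the single tested concentration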;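 further: wild-type TIM10 isogenic control strain grown at permissive 25 °C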
# NALP3 yeast inh: inhibitors of NALP3 inflammasome in yeast; Yeast reconstituted NLRP3/ASC/caspase-1, beta-gal luminescence, 24 h; inhibition, % at 10 µM; actives 0.39% (n = 330,000); AID 2825;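 active means inhibition of 50% or more; inactive means inhibition below 50%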;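 further: plate controls were induced DMSO wells for no effect and uninduced yeast grown without galactose for full effect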
# Numbers without * were called inactive; . = no result given.
SMILES,tim10-1 inh,PfHsp90 yeast 2,tim23-1 inh,TIM10 inh,NALP3 yeast inh
O=C(c1ccc(Cl)s1)N1CCN(c2nc3ccccc3s2)CC1,8,27,32,-3,40
O=c1c(Br)ccc(Br)cc1Br,.,120*,.,.,.
NC(=O)C1CCN(C(=O)C(=O)c2cn(CC(=O)N3CCCCCC3)c3ccccc23)CC1,0,-16,-12,-8,12
Cc1cc(C(C)(C)CC(C)(C)C)ccc1OCCOCC[N+](C)(C)Cc1ccccc1,5,113*,23,8,42
O=C(/C=C/c1ccccc1)NC(=S)NNC(=O)c1cnccn1,9,109*,33,-4,10
Cc1cccc(N2CCN(S(=O)(=O)c3c(C)noc3/C=C/N(C)C)CC2)c1C,39,111*,37,23,8
CN=Cc1sc2ccccc2c1O,16,-9,17,20,20
Cc1cccc(C(=O)NCC(=O)N2CCC2)c1,6,-4,-3,1,8
COc1cc(C(=O)Nc2cnc(NC(=O)C(C)C)cc2C)cc(OC)c1OC,15,-1,0,-14,4
C/C(CCc1oc2ccccc2c1-c1ccc(C)o1)=N/O,21,-25,3,4,35
C[C@]12C(=O)N(c3ccc(Cl)cc3)C(=O)N1[C@@H]1c3ccccc3OC[C@@H]1[C@H]2c1ccccc1,24,11,11,5,6
Cc1ccc(OCc2n[nH]c(=S)n2C2CCCCC2)cc1,34,90*,40,39,27
COc1cccc(OC)c1C(=O)Nc1nc2ccc(S(C)(=O)=O)cc2s1,-5,-7,2,-10,6
O=C(O)CC/C(=N/Nc1ccc([N+](=O)[O-])cc1)C(=O)O,-54,100*,-29,12,11
COc1cccc(/C=C2/CCC(CN(C)C)C2=O)c1 (stereo not given),.,146*,.,.,.
CCOC(=O)/C(=C\c1cccnc1)C(=O)c1cc(C(C)=O)c(Nc2ccccc2)s1,14,103*,47,28,27
CCc1n[nH]c(=S)n1/N=C/c1cc(OC)cc([N+](=O)[O-])c1O,38,-21,40,22,15
C/C(=N\NC(=O)CCc1ccc(S(=O)(=O)N2CCOCC2)cc1)c1ccc(Br)cc1,1,4,-2,-6,2
CC(C)C(=O)NC(c1ccc(Cl)cc1Cl)c1ccc2cccnc2c1O (stereo not given),-36,113*,45,-3,20
CCCSc1nc(=S)n(Cc2ccccc2)c(C)c1C(C)=O,40,6,23,21,12
COc1ccccc1-n1c2nc3ccccc3nc2c2c(=O)n(-c3cc(C)cc(C)c3)cnc21,26,-7,33,25,23
Nc1ccccc1C#CC(=O)c1ccccc1,-23,114*,-62,24,-50
CCN1/C(=C/c2ccc3cc(C)ccc3[n+]2CC)Sc2cc(C)ccc21,.,94*,.,.,.
COc1ccc(-c2nn(-c3ccccc3)cc2C(=O)N2CCN(S(=O)(=O)c3cccc(F)c3)CC2)cc1,21,105*,15,37,3
CC1(C)N=C(SCC(=O)Nc2ccc(Cl)cc2)C(c2ccc(Cl)cc2)=N1,30,110*,28,34,40
SMILES,tim10-1 inh,PfHsp90 yeast 2,tim23-1 inh,TIM10 inh,NALP3 yeast inh
CCOc1ccc(S(=O)(=O)NC2CCCC2)cc1,11,-25,13,4,-12
O=S(=O)(Nc1cc(S(=O)(=O)N2CCOCC2)ccc1O)c1ccc2c(c1)OCCCO2,21,10,9,15,23
COc1ccc(OCC(=O)OCC(=O)NCC2CCCCC2)cc1,6,31,-2,-1,14
CC(C)(C)OC(=O)C[C@H]1C/C=C\C[C@@H](CC(=O)NCCO)C(=O)NCCOC1=O,5,6,14,3,11
Nc1cc2c(cc1[N+](=O)[O-])-c1ccccc1C2=NO,.,128*,.,.,.
CC1OC(CC(=O)O)CC2=C1C(=O)c1c(O)cccc1C2=O (stereo not given),.,106*,.,.,.
O=C(COC(=O)c1cc(Cl)cc(Cl)c1)NCc1ccco1,-14,-21,-3,-12,14
O=C(N/N=C\c1c(O)ccc2ccccc12)c1cncc(Br)c1,-17,107*,47,-45,38
O=C(CCO)c1ccc(O)cc1,3,18,11,-5,18
O=C(CCS(=O)(=O)Cc1ccccc1F)N1CCc2ccccc2C1,16,-11,25,9,1
O=c1cc(CN2CCOCC2)c2c(ccc3ccccc32)o1,14,-4,21,4,11
Cn1cc(/C=C/C(=O)c2ccccc2)c2ccccc21,21,-8,41,30,35
Cn1cnc2cc(NC(=O)c3cccs3)ccc21,18,-8,11,29,21
Cc1ccc(CSC2=Nc3ccccc3C3=NC(=O)CN23)cc1,-35,19,36,14,19
CC(=NNC(=S)Nc1cccc(Cl)c1)c1ccccn1,.,124*,.,.,.
Cc1ccc(-n2nnnc2C(Cl)c2nnnn2-c2ccc(C)cc2)cc1,.,110*,.,.,.
COc1ccc(N=Nc2ccc(O)c3ncccc23)cc1,11,104*,47,-3,32
CCn1c(CNc2ccc(Cl)cc2)nnc1SCc1ccc(Cl)cc1,9,127*,44,17,6
O=C(O)c1cccc(-c2ccc(/C=N/NC(=O)C3COc4ccccc4O3)o2)c1 (stereo not given),-4,-22,16,-5,15
Cc1no[n+]([O-])c1COc1cccc(/C=C2\N=C(c3ccccc3)OC2=O)c1,30,3,11,12,8
OC(Cn1cncn1)(c1ccc(F)cc1)c1ccc(Cl)cc1 (stereo not given),-175,94*,-342,-60,21
Cc1nc2ccc(NS(=O)(=O)c3c(F)cccc3F)cc2s1,9,-9,22,4,-3
COC(=O)C(C)Sc1ccc2nnc(-c3ccccc3)n2n1 (stereo not given),1,9,16,-4,17
CC(C)=CCc1c(O)ccc(C2COc3c(CC=C(C)C)c(O)cc(O)c3C2=O)c1O (stereo not given),18,106*,35,6,7
CC(=O)Nc1ccc(Nc2cc(C(C)C)nc3c(-c4ccccc4)c(C)nn23)cc1,33,108*,45,24,20
COc1ccc(C(C[N+](=O)[O-])C2(c3ccc(OC)c(OC)c3)C(=O)c3ccccc3C2=O)cc1 (stereo not given),.,105*,.,.,.
Cc1cc(C)c(S(=O)(=O)NCC23C=CC(O2)C2C(=O)N(c4ccccc4)C(=O)C23)c(C)c1 (stereo not given),31,104*,22,25,8
CC(C)=CCc1c(O)ccc2c1OC(c1ccc(O)c(O)c1)CC2=O (stereo not given),1,-3,9,2,23
O=C1C=CC(=O)N1c1ccc(O)cc1,11,109*,8,-25,2
O=C(O)c1ccccc1NC(c1ccccc1)c1ccc2cccnc2c1O (stereo not given),.,121*,.,.,.
